Results published in PubChem BioAssay AID1347426 (Functional Genomics Laboratory (NCATS/FGL), 2020).
In all, about 31,000 sequences went through this assay and about 1,400 (4.5%) were called active.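 Rule for the calls: active = median seed-adjusted z-score above 1 or below -1; inactive = the rest.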 Shown is part of a subset that was picked to be rich in actives.

Experiment: Novel Modifiers of Survival Motor Neuron (SMN) Protein: Gene Identification via Genome-wide siRNA Screen;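 note: luminescence tracks full-length SMN protein made from the SMN2 reporter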
Conditions: HEK293T SMN2-luciferase reporter, siRNA knockdown, 72 h; actives lie on both sides
Excerpt: Spinal muscular atrophy (SMA) is the most common neuromuscular autosomal recessive disorder and one of the leading genetic causes of infant death. SMA results from mutations inducing loss of function or deletion in the survival of motor neuron-1 gene (SMN1), leading to deficiency of the survival motor neuron (SMN) protein. Although a second nearly identical gene, SMN2, is retained in humans, its expression primarily produces an aberrantly spliced isoform that is largely unstable and quickly degraded. We performed a genome-wide RNAi screen using a cell-based reporter assay to identify genes and pathways that modulate SMN protein stability. The screen identified over 200 genes that led to the greatest increase or decrease in luciferase expression.
Using HEK293T cells stably expressing a luciferase reporter that combines the promoter and splicing based cassettes in tandem with the major portion of the native SMN2 cDNA with luciferase, we performed a genome-wide RNAi screen to identify modulators of SMN protein levels. Luciferase is expressed when full-length SMN protein is generated with luminescence signal proportional to SMN protein levels. Our luciferase-based reporter assay was used to screen Ambion Silencer Select Human Druggable Genome siRNA library (10418 genes, 3 unique siRNAs per gene) using lipid-based reverse transfection.
Briefly, 1 pmol of each siRNA was spotted to a well of a 384-well plate (Corning, Corning, NY) and 20 microL of serum-free DMEM containing […] of Lipofectamine RNAiMax (Life Technologies, Carlsbad, CA) was then added to each well. Transfected cells were maintained at 37 degrees C in 5% CO2 for 72 hours, 20 microL of ONE-Glo Reagent (Promega) was added to wells for luciferase quantification. Raw luminescence reads were normalized to Ambion(R) Silencer(R) Negative Control #2 siRNA, then log10 transformed. A robust statistical measure of median absolute deviation (MAD) to standardize siRNA activities from each screen. Common Seed Analysis was used to help prioritize clean hits as opposed to those appearing to arise from seed based off-target effects. Candidate modulators were defined as the genes having a MAD score greater than 1.0 or less than -1.0.

Sequence | median seed-adjusted z-score
GAGCCUCCUCAAAUCCAAATT against SERPING1 | -0.244 (inactive)
GGAUCAUACUAGAAGACUATT against TREM1 | 0 (inactive)
AGGUCAACACGGAGCUCAATT against CHRM1 | 1.1 (active)
CUAUGGACAUGUCAAUUGUTT against CCNA2 | 0.136 (inactive)
GAUAUUGAGCGGUUACAAATT against ATP7B | 0.0947 (inactive)
GAGUUCUACUUGUCCAAUUTT against ZDHHC20 | -0.936 (inactive)
GCGACUGUCUCGACAGAUATT against HTT | -0.234 (inactive)
GGGUGGAGGUGUACUAUGATT against LOXL2 | 0.177 (inactive)
GGGAGGACCUGAACAAGAATT against TAOK2 | 0.28 (inactive)
GGUCAACUCUCUACUGAUATT against ARHGAP29 | -0.0483 (inactive)
GAGCCACACUUUCAAGUAATT against CRIP1 | -0.622 (inactive)
GAAGGGCUCUUUCACAGCUTT against ADAMTS13 | -0.276 (inactive)
CGACUGGAUUAAGCAGUAUTT against ATP6V1C1 | 0.0821 (inactive)
GAAGCAGAGGACAACAUGATT against SNRPD3 | -2.69 (active)
GAGCGGACAUGAUAAGCAUTT against CD302 | 0.0818 (inactive)
GGUGAAUACUUCCGGUACATT against SULT2B1 | 0 (inactive)
GCAUCCGGAUUCUUGAUGATT against PGK2 | -0.127 (inactive)
GCCGAAUUGUUUCUAGUUATT against PIN1 | 0.156 (inactive)
CCAAUGCAGUGAUUACCGUTT against HSPA1L | -1.27 (active)
GGGACUAGCUCUUCGCAUATT against PTGER3 | -0.321 (inactive)
GGGCUGAUGUUAUCAACUUTT against CNTNAP2 | -0.196 (inactive)
CCCUCCUCGUGGAACCAUATT against NEURL2 | 1.39 (active)

Sequence | median seed-adjusted z-score
GCCUGGUUUUGGAUACAAATT against LTA4H | -0.742 (inactive)
GAAAUGCGAGCUGAACAUATT against CMAS | -0.491 (inactive)
GGACCAUCCAGCUUCUGGATT against GALE | -0.153 (inactive)
GGCUCUUACAAGUCCUUAUTT against CHRM2 | 0.053 (inactive)
CAAGUACAAUACUAACUGUTT against ZNF280C | 0.336 (inactive)
GUCCUGAAGUCACUCCGAUTT against FUT10 | -0.629 (inactive)
GCAACUUCCUAGAACUGUUTT against PCYT1B | 0.177 (inactive)
GGAAACCAGUGGAUAUUAATT against F11 | -0.0319 (inactive)
GUCAAAGAGUGACAACUUUTT against CALB2 | 0 (inactive)
GCAGUAUGCAGAUUGUUCATT against FGL1 | -0.259 (inactive)
GGAUGGUCGGAUUCUGAAATT against ITPKC | 0.218 (inactive)
GCAUCUGCUGUAUCGAUGATT against MCM4 | 0.0057 (inactive)
GUGUGGUAGCUAUUGACAATT against TSC22D1 | 0 (inactive)
CGAGAGUAAUUUGAAGAAUTT against SIGMAR1 | -1.4 (active)
CAUAACCACUUUAAAGUCATT against GAB1 | 0.373 (inactive)
CUACCAUGGUGUACCAACATT against QRICH1 | -1.04 (active)
AAGAAGAAGUGGACACUGATT against FGFRL1 | -0.111 (inactive)
GGUUGUUGCUGAUAGAGAATT against DPH5 | 0 (inactive)
GCAGCUUCAUAACCGAAGATT against PARP1 | -0.0913 (inactive)
ACUUCAACAUGACCAAAAATT against PPARD | 0.0283 (inactive)
AGACCAUCCCUAACGGAUATT against PRELP | -0.0579 (inactive)
GAAUGCUGUUUAUCUUAAUTT against PNPLA1 | 0.00692 (inactive)

Sequence | median seed-adjusted z-score
GACUCUCUACCAUGGAUUUTT against SLC25A42 | -1.02 (active)
CCGAUUCGGUCACCAAGUATT against MYO1F | 0.103 (inactive)
GGCCUAUAAUGAAUACCCUTT against GLRA1 | 0 (inactive)
CAAACAUCUAUGCAGCAAATT against MS4A8B | 0.207 (inactive)
CCACUGACAAGGUCCACGATT against MRGPRD | -0.484 (inactive)
GGAAUUCCUUUAAUGACGATT against RYR3 | 0 (inactive)
GCAACAUCCUGGUUUUCGATT against LRP2 | -0.512 (inactive)
GACUCCUACAUGUCCAUUATT against DNM3 | 0 (inactive)
CCAUCUGUUUGAACUUAGATT against TLR5 | 0 (inactive)
GAAUCUGUCUUAGAUCUCATT against PRDM2 | 1.12 (active)
GAUCGCUACUUACAGGAUATT against CYP51A1 | -0.242 (inactive)
GCUCGGUGGUUGAUAAUCATT against SLC22A10 | -0.0897 (inactive)
GAACUAGCACGCAUCAAGATT against PPM1G | 0.073 (inactive)
CAAUCAAAGGGAAACUUGATT against TPT1 | 0.236 (inactive)
GAUCAGGAGUCCUUCAAUATT against RAB1A | 0.395 (inactive)
GAAAGAAGAAUAUACUGAUTT against RBBP6 | -0.212 (inactive)
GGAUCCUUCUAUACGCAUATT against SLC4A7 | 0 (inactive)
GCGCAGCUCUGGAAUUUGATT against OXCT2 | -0.449 (inactive)
CAUUGGUUUUGAUGAGUAUTT against SNRPE | -2.77 (active)
GGCAAGUGCUUCACUCAAATT against ZNF665 | 1.13 (active)
GGAUCGGUAUGUAGCAAUATT against HTR2C | -0.115 (inactive)
CAUCAUUACGAUUAGCCUATT against ARFGAP3 | 0.00412 (inactive)

Sequence | median seed-adjusted z-score
GACUUUCAGUUCUUACGAUTT against CCNB3 | 0 (inactive)
CCUACGUUUUUAUUAUCUUTT against SLC2A14 | -1.09 (active)
GCAAAGAUAGAAGAAGAUATT against DDI2 | 1.27 (active)
GCUCAUUGGUACAAUGUCATT against POLE | -1.55 (active)
CCCUGCUCCUCACUCAUUUTT against KRTAP5-5 | -1.07 (active)
AGGCCUUUCUGGGACCUUATT against ZP4 | 0.0498 (inactive)
GGGAAGCCGCCUAUACCAATT against TK1 | -0.0562 (inactive)
GGAAGAAACGGAGACUCAATT against DPF1 | 0.144 (inactive)
GCCUAUGAUUUAGGACUAATT against MNDA | 0.232 (inactive)
CCUUCAAUCACCGACCUUATT against SYNJ2 | 0.0202 (inactive)
GAACUAAGCACUACUCUAATT against DRP2 | -0.0555 (inactive)
CUAUGUGAUUGAUCAAGGATT against PRKAR1A | 0.428 (inactive)
GACCAUGGAUAAUAAGAAATT against CLCN6 | -0.136 (inactive)
CGGACGAAGAGAUUGGGAATT against DRAP1 | 1.08 (active)
CAAGUAUAUUGAACGAGGATT against SLITRK4 | -0.015 (inactive)
CGCUUAAGCCUUCCAACAATT against POLR2A | -3.81 (active)
GGUUUUAGACCACACUAAATT against MSH3 | 0.428 (inactive)
CCACCUUGCAGAAAACCGATT against ITPR3 | -1.28 (active)
CCCUCUACCUCGUCCGAAUTT against SIRPA | -0.153 (inactive)
GGAUUAUAUUGACAUCAGUTT against DLST | 1.16 (active)
GGCUGUACAUCUGGACCAATT against NFKBIE | -0.452 (inactive)
GGAACAUUCCGACCUACAATT against PTDSS2 | 0.0941 (inactive)

Sequence | median seed-adjusted z-score
GGCUUUUAGAGUACGACAATT against ZFP30 | 0.211 (inactive)
GCAUCAUCUCAGCACCAGATT against SLC5A12 | 0.279 (inactive)
GAACCUCAGUCAAAUCGAUTT against OXSR1 | -0.0682 (inactive)
CCCAUUUCGGACUCCAAAATT against IRX3 | -0.285 (inactive)
GCAGUAGACUGAGCAGCAATT against TMTC4 | -1.16 (active)
CCAUGGGAAUCCAAUCUGUTT against PTTG1 | -0.459 (inactive)
GACUCGUUGUUGGUCUAAATT against MAP3K7 | -0.23 (inactive)
GCUUUGAGGAAAAUCCGAATT against SLC26A3 | -0.506 (inactive)
UUUUGUUCAUAUAACGUCATT against IFNA1 | -0.625 (inactive)
GUGUGGUACAGAACAUUUATT against GUCA1C | -0.617 (inactive)
CCGAAGAAGCAAUAUCGAATT against CRKRS | -1.16 (active)
GCACGAGGCUGGUACAGUUTT against MFNG | 0.377 (inactive)
GAGGUACGCUGGUUCUACATT against DDHD1 | 0 (inactive)
GUGCCUUGCUAUUCUAAGATT against NEUROD1 | 0 (inactive)
GGUCUGUACUGGGAUUCAUTT against PKD2L2 | -0.0723 (inactive)
GUAUGUCGGGUAUACCGUUTT against RAD54L2 | -0.0646 (inactive)
UGCGCAACCUUAAGAACAATT against PRAF2 | -0.326 (inactive)
GGACUUACUAAAAGCUAAATT against CRKRS | -1.16 (active)
CUAUCACCGGAUUAACGAATT against ACOX1 | -0.897 (inactive)
GCUGCUUCAGACUACCAAATT against TXNDC9 | -0.176 (inactive)
